Records with an inconclusive call do not appear. Calls of active or inactive are those of the source. Unless noted, the call rests on the fitted dose curve; in most records, active means well fitted curve in the direction sought with a large enough effect in the repeat runs; inconclusive means weak or mixed curves; inactive means no such curve, though single readings can be large; an effect the other way counts as inactive or inconclusive.
Experiments:
[1] = molecular target: Progesterone receptor (Homo sapiens) (UniProt P06401); assay: qHTS assay to identify small molecule agonists of the progesterone receptor (PR) signaling pathway (AID 1346784; calls by dose curve; further: nearly all actives have a fitted effect of over 30% in size)
Sequence of Progesterone receptor (Homo sapiens) (P06401 whole entry, looked up): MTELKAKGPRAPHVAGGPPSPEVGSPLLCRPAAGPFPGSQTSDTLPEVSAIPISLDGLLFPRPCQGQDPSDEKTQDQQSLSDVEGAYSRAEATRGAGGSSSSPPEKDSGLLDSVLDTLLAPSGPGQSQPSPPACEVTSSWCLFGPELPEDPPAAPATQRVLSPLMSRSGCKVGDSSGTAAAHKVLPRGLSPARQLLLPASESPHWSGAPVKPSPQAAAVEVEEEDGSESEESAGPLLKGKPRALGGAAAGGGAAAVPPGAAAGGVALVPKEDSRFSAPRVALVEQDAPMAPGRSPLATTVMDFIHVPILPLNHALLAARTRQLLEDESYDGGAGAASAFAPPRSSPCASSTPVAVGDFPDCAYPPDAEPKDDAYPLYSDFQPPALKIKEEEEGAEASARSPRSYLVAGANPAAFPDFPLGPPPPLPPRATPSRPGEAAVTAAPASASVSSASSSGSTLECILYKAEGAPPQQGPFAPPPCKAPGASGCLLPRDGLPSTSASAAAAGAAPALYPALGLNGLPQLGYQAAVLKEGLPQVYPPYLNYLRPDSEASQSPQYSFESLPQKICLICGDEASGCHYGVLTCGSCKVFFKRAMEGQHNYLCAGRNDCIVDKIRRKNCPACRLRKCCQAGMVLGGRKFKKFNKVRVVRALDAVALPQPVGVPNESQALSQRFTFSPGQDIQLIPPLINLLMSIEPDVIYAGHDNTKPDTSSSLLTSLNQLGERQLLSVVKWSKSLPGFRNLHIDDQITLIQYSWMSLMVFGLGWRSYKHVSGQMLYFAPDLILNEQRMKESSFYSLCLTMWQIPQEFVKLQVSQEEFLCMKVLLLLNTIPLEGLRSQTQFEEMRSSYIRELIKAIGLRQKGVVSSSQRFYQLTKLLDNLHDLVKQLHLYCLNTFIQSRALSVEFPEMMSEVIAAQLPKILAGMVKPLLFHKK
Outline: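 PR-UAS-bla HEK 293T cells (beta-lactamase reporter under UAS) in 2% charcoal-stripped FBS, dosed with 23 nL compound after 6 hr, incubated 16hr at 37C. LiveBLAzer B/G FRET substrate added, fluorescence read after 2 hours.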

[2] = qHTS assay to identify small molecule antagonists of the progesterone receptor (PR) signaling pathway - cell viability counter screen (AID 1346798); further: series mostly up to about 92 µM; nearly all actives have a fitted effect of over 50% in size
Outline: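 PR-UAS-bla HEK293T cells, 3,000/well in 2% charcoal-stripped FBS medium, dosed with compounds plus R5020 agonist and incubated 16 h at 37C. Viability then measured in the same wells by CellTiter-Glo luminescence after 30 min at RT.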

[3] = qHTS assay to identify small molecule agonists of the progesterone receptor (PR) signaling pathway - cell viability counter screen (AID 1346799; calls by dose curve; further: nearly all actives have a fitted effect of over 45% in size)
Outline: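 Counter screen in the PR-UAS-bla HEK293T wells (2% charcoal-stripped FBS, 16 h compound exposure at 37 C) after the bla read. CellTiter-Glo added, 30 min at room temperature, luminescence read as cell viability.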

[4] = qHTS assay to identify small molecule antagonists of the TGF-beta/Smad signaling pathway - cell viability counter screen (AID 1346824); further: nearly all actives have a fitted effect of over 50% in size
Outline: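 SBE-bla HEK 293T cells, incubated overnight, then compound plus 0.25 ng/mL TGF-beta1 (stock added) for 5 hr at 37 C. Viability was read in the same wells by CellTiter-Glo luminescence after 30 min at room temperature.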

[5] = qHTS assay to identify small molecule agonists of the TGF-beta/Smad signaling pathway - cell viability counter screen (AID 1346829); further: top concentration of the series differs between compounds; nearly all actives have a fitted effect of over 45% in size
Outline: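 Compound-treated SBE-bla HEK 293T cells (5 hr, 37 C) were assessed for viability with CellTiter-Glo in parallel with the reporter read.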

[6] = qHTS assay to identify small molecule agonists of the TGF-beta/Smad signaling pathway (AID 1346859; active means well fitted activation curve with a large enough effect in the signal ratio in the repeat runs, not every such curve was filed as active; the % refers to the signal ratio; further: series mostly up to about 77 µM)
Outline: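 SBE-bla HEK293T cells plated overnight, then compound exposure for 5 h at 37 C. Beta-lactamase reporter read with LiveBLAzer B/G FRET substrate after 2 h at room temperature, fluorescence at 405 nm excitation, 460/530 nm emission.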

[7] = Human pregnane X receptor (PXR) small molecule agonists, qHTS cell viability counter screen (AID 1346977); further: nearly all actives have a fitted effect of over 50% in size; further: potency means the concentration at half of the fitted maximal effect
Outline: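 PXR-Luc HepG2 cells (2,000/well, 5% charcoal-stripped FBS) preincubated 5 hr, then exposed to compounds 24 hr at 37 C. Viability read in the same wells by CellTiter-Fluor fluorescence, reagent added at 23 hr, 1 hr incubation.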

[8] = molecular target: Thyrotropin-releasing hormone receptor (Homo sapiens) (UniProt P34981); assay: qHTS assay to identify small molecule antagonists of the thyrotropin-releasing hormone receptor (TRHR) signaling pathway (AID 1346877; active means well fitted inhibition curve with a large enough effect in the repeat runs, not every such curve was filed as active; further: series mostly up to about 51 µM)
Sequence of Thyrotropin-releasing hormone receptor (Homo sapiens) (P34981 whole entry, looked up): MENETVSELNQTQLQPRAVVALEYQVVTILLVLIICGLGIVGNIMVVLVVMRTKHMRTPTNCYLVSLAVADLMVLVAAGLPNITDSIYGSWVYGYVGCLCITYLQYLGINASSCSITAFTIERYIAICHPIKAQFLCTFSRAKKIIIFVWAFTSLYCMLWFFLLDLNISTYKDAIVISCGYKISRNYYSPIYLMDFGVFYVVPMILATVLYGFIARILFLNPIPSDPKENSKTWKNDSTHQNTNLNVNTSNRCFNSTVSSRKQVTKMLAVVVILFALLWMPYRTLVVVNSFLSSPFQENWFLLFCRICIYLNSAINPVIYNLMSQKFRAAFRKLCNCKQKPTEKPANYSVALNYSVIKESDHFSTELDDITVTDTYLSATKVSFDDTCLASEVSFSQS
Outline: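 In this cell-based calcium flux format, HEK293 cells expressing TRHR received test compound for 5 min before the agonist TRH (1 nM final). Dye loading lasted 2 h at 37 °C.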

[9] = molecular target: Thyrotropin-releasing hormone receptor (Homo sapiens) (UniProt P34981); assay: qHTS assay to identify small molecule agonists of the thyrotropin-releasing hormone receptor (TRHR) signaling pathway (AID 1346891; calls by dose curve; further: potency means the concentration at half of the fitted maximal effect; on activation: series mostly up to about 58 µM)
Outline: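 HEK293 cells expressing TRHR plated 18 h at 37 C/5% CO2, calcium dye-loaded 2 h at 37 C, then compound added (agonist mode); kinetic calcium fluorescence read 3 min at 1 s intervals; 15 concentrations in triplicate.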

[10] = molecular target: Progesterone receptor (Homo sapiens) (UniProt P06401); assay: qHTS assay to identify small molecule antagonists of the progesterone receptor (PR) signaling pathway (AID 1346795; active means well fitted inhibition curve with a large enough effect in the signal ratio in the repeat runs, not every such curve was filed as active; the % refers to the signal ratio; further: potency means the concentration at half of the fitted maximal effect)
Outline: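 PR-UAS-bla HEK293T cells with beta-lactamase reporter under UAS control, in 2% charcoal-stripped FBS, treated with compounds plus 1 nM promegestone (R5020, final) for 16 hr at 37C. Read-out: FRET beta-lactamase substrate fluorescence after 2 hr at room temperature.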

Measured: Potency

CCN(CC)C(C)CN1c2ccccc2Sc2ccccc21 (configuration not stated)
not listed: [8] | [9] | [10]
inactive: all other assays above

CCCCCCCC/C=C\CCCCCCCC(N)=O
not listed: [2] | [10]
inactive: all other assays above

c1ccc(-c2nc[nH]c2-c2ccccc2)cc1
not listed: [2] | [10]
inactive: all other assays above

O=C(O)Cc1cc(I)c(Oc2ccc(O)c(I)c2)c(I)c1
not listed: [6] | [10]
inactive: all other assays above

O=S1(=O)c2cccc3cccc(c23)N1CCCN1CCN(c2ccc(F)cc2)CC1
active: [10] 18.8 µM
not listed: [2] | [3] | [7]
inactive: all other assays above

CC(=O)NCCCS(=O)(=O)O
active: [9] 11.9 µM
not listed: [10]
inactive: all other assays above

CCC(C)N(C)C(=O)c1cc2ccccc2c(-c2ccccc2Cl)n1 (configuration not stated)
not listed: [7] | [10]
inactive: all other assays above

COCCCCCCCCOCCC[Si](C)(O[Si](C)(C)C)O[Si](C)(C)C
active: [7] 30.6 µM
not listed: [2] | [3] | [4]
inactive: all other assays above

CCCCOC(O)CC (configuration not stated)
not listed: [2] | [3]
inactive: all other assays above

CCCc1ccccc1
not listed: [10]
inactive: all other assays above

CC(C)(C)c1cc(CO)cc(C(C)(C)C)c1O
not listed: [3] | [8] | [10]
inactive: all other assays above

O=c1[nH]cnc2ccccc12
inactive: [1] | [2] | [3] | [5] | [6] | [7]

CC(=O)c1c(C)c([N+](=O)[O-])c(C(C)(C)C)c([N+](=O)[O-])c1C
inactive: [1] | [2] | [4] | [5] | [6] | [7]

Nc1nc(N)c2nc(CNc3ccc(C(=O)N[C@@H](CCC(=O)O)C(=O)O)cc3)cnc2n1
inactive: [1] | [2] | [3] | [8] | [9] | [7]

CCCC(C)C
not listed: [2] | [3]
inactive: all other assays above

O=C(c1ccccc1)c1ccc2n1CCC2C(=O)O (configuration not stated)
inactive: [1] | [10] | [5] | [7]

CN(C)CCCOc1nn(Cc2ccccc2)c2ccccc12
active: [7] 26.6 µM
not listed: [2] | [10]
inactive: all other assays above

CCOc1ccc2[nH]cc(C(=O)NCc3ccccc3)c(=O)c2n1
not listed: [2] | [3] | [8]
inactive: all other assays above

C=C(C)C(=O)OC(C)C
not listed: [2] | [10]
inactive: all other assays above

Oc1ccc2c(c1)OCO2
inactive: [1] | [3] | [4] | [5] | [6] | [7]

COc1ccc2[nH]c(S(=O)Cc3ncc(C)c(OC)c3C)nc2n1 (configuration not stated)
not listed: [2] | [3]
inactive: all other assays above

CN(C)CC/C=C1\c2ccccc2COc2ccccc21
inactive: [1] | [10] | [4] | [5] | [6] | [9]

COC(=O)CSc1cc(N=c2sc(=O)n3n2CCCC3)c(F)cc1Cl
inactive: [1] | [2] | [5] | [7]

CC1(C)CCC(C)(C)c2cc(NC(=O)c3ccc(C(=O)O)cc3)ccc21
active: [10] 16.8 µM
inactive: [1] | [4] | [5] | [6] | [7]

O=C(c1ccc(O)cc1)c1ccc(O)cc1
active: [10] 48.6 µM
not listed: [2] | [3]
inactive: all other assays above

Cc1ccc(C(C)c2ccc(C)c(C)c2)cc1C
not listed: [2] | [8] | [10]
inactive: all other assays above

NC(N)=N/N=C/c1c(Cl)cccc1Cl
active: [7] 29.8 µM
not listed: [2] | [3]
inactive: all other assays above

From PubChem BioAssay (Tox21)
